In PubChem BioAssay (EPA / NIEHS):
Calls of active or inactive are those of the source. The calls were made as follows: active = hit-call score of the fitted dose curve at least 0.9, where 1 is the maximum; inactive = score below 0.9.

test: ATG_RORE_CIS: Attagene CIS-FACTORIAL HepG2 Assay for human RAR-related Orphan Receptor Element (RORE) (AID 2282959); settings: HepG2 Attagene cis-factorial RORE reporter, mRNA; actives raise or lower the signal
Description: ATG_CIS is a cell-based, multiplexed-readout assay that uses HepG2, a human liver cell line, with measurements taken at 24 hours after chemical dosing in a 24-well plate.ATG_RORE_CIS is one of 52 assay component(s) measured or calculated from the ATG_CIS assay. It is designed to make measurements of mRNA induction, a form of inducible reporter, as detected with fluorescence intensity signals by Reverse transcription polymerase chain reaction (RT-PCR) and Capillary electrophoresis technology.Data from the assay component ATG_RORE_CIS was analyzed into 1 assay endpoint. This assay endpoint, ATG_RORE_CIS, was analyzed with bidirectional fitting relative to DMSO as the negative control and baseline of activity. Using a type of inducible reporter, measures of mRNA for gain or loss-of-signal activity can be used to understand the reporter gene at the transcription factor-level as they relate to the gene RORA and RORB and RORC. Furthermore, this assay endpoint can be referred to as a primary readout, because this assay has produced multiple assay endpoints where this one serves a reporter gene function. To generalize the intended target to other relatable targets, this assay endpoint is annotated to the nuclear receptor intended target family, where the subfamily is orphan.
Human liver HepG2 cells are transiently transfected with multiple reporter transcription units (MRTUs) in 6-well plates using FuGene 6 reagent (Roche; 3 ml FuGene/1 mg DNA). The MRTU constructs are regulated by a cis-regulating element (promoter). […] A major difference between the CIS and TRANS system is that in CIS activities of endogenous TFs are measured, whereas the TRANS assay evaluates changes in activities of exogenous, chimeric NR-Gal4 proteins. […] At the end of 24 hour incubation, total RNA was isolated using TriZol reagent (Invitrogen). The isolated RNA is then reverse-transcribed using oligo(dT) primer and Mo-MLV reverse transcriptase (Invitrogen) with DNAse I (Ambion) treatment for 30 min. The one-tenth of the produced cDNA was amplified by PCR using Taq DNA polymerase (Invitrogen) and two reporter sequence-specific primers. The PCR products were fluorescently labeled by primer extension with 6-arboxyfluorescein (6-FAM) 5'-labeled reporter sequence-specific primer (2 min at 95 C, 20 s at 68 C and 10 min at 72 C) and these products were digested with 5U of HpaI (New England Biolabs) for 2h at 37 C. The fragments were purified using Qiaquick PCR columns (Qiagen), analyzed on an ABI 3130xL genetic analyzer (Applied Biosystems) with peak positions identified by using a set of X-rhodamine (ROX)-labeled MapMarker1000 molecular weight standards (BioVentures). The raw capillary electrophoresis data was processed using Attagraph software (Attagene).

**Q.** For CC(C)CC(C)CC(O)CC(C)C (stereo not given), which outcome is on record?
**A.** The outcome was “inactive”.

**Q.** Which outcome does the source give for Cc1occc(=O)c1OC(=O)C(C)C here?
**A.** The outcome was “inactive”.

**Q.** With O=[N+]([O-])c1cccc(Cl)c1 as the compound, how does the outcome read?
**A.** The outcome was “inactive”.

**Q.** For CCCC(=O)c1ccccc1, which outcome is on record?
**A.** Its outcome is “inactive”.

**Q.** For OCC#CCO, which outcome is on record?
**A.** Its outcome is “inactive”.

**Q.** With COc1ccc(CCO)cc1 as the compound, how does the outcome read?
**A.** Its outcome is “inactive”.

**Q.** For O=Cc1ccccc1S(=O)(=O)O, which outcome is on record?
**A.** Its outcome is “inactive”.

**Q.** Which AC50 does the source give for Clc1ccc(C(c2ccccc2Cl)C(Cl)Cl)cc1 (stereo not given) here?
**A.** Its AC50 is 27.3 µM (active).

**Q.** With [O-]n1ccccc1=S.[O-]n1ccccc1=S.[Zn+2] as the compound, how does the outcome read?
**A.** Its outcome is “inactive”.

**Q.** For O=C1OC(=O)c2c(Br)c(Br)c(Br)c(Br)c21, which outcome is on record?
**A.** Its outcome is “inactive”.

**Q.** Which outcome does the source give for C[N+](C)(C)CCCCCC[N+](C)(C)C here?
**A.** The outcome was “inactive”.

**Q.** Which outcome does the source give for CCCCCCCCCCCCCC(=O)OCC(O)CO (stereo not given) here?
**A.** Its outcome is “inactive”.

**Q.** With ON=C1CCCCC1 as the compound, how does the outcome read?
**A.** Its outcome is “inactive”.

**Q.** With O=C1OC2(c3ccccc31)c1ccc(O)c(Br)c1Oc1c2ccc(O)c1Br as the compound, how does the outcome read?
**A.** The outcome was “inactive”.

**Q.** For CC1=CC[C@@]23C[C@@H]1C(C)(C)[C@@H]2CC[C@H]3C, which outcome is on record?
**A.** Its outcome is “inactive”.

**Q.** With COC(C)(C)CC(C)=O as the compound, how does the outcome read?
**A.** Its outcome is “inactive”.

**Q.** Which outcome does the source give for Cc1cccc(Nc2ccccc2)c1 here?
**A.** Its outcome is “inactive”.

**Q.** Which outcome does the source give for COC(=O)c1cccnc1 here?
**A.** The outcome was “inactive”.

**Q.** For C[Si]1(C)O[Si](C)(C)O[Si](C)(C)O1, which outcome is on record?
**A.** Its outcome is “inactive”.

**Q.** With CCCCCCC(C)Nc1ccc(Nc2ccccc2)cc1 (stereo not given) as the compound, how does the outcome read?
**A.** The outcome was “inactive”.

**Q.** For O=C(O)c1cccnc1C(=O)O, which outcome is on record?
**A.** Its outcome is “inactive”.

**Q.** With CCCCC(CC)(CO)CO as the compound, how does the outcome read?
**A.** The outcome was “inactive”.

**Q.** With CCc1cc(Cc2cc(CC)cc(C(C)(C)C)c2O)c(O)c(C(C)(C)C)c1 as the compound, how does the AC50 read?
**A.** The AC50 was 18.1 µM (active).

**Q.** For CN(C)CCOc1ccc(/C(=C(/CCCl)c2ccccc2)c2ccccc2)cc1, which outcome is on record?
**A.** Its outcome is “inactive”.

**Q.** For COc1cc(C(C)C)ccc1C, which outcome is on record?
**A.** The outcome was “inactive”.

**Q.** With O=C(Nc1ccc2c(O)c(N=Nc3ccc(N=Nc4ccc(S(=O)(=O)O)cc4)cc3)c(S(=O)(=O)O)cc2c1)c1ccccc1 as the compound, how does the outcome read?
**A.** Its outcome is “inactive”.

**Q.** For CC1CCC(C(C)C)C(O)C1 (stereo not given), which outcome is on record?
**A.** Its outcome is “inactive”.

**Q.** For CCCN(CCC)S(=O)(=O)c1ccc(C(=O)O)cc1, which outcome is on record?
**A.** Its outcome is “inactive”.

**Q.** Which outcome does the source give for COCCOC(=O)c1ccccc1C(=O)OCCOC here?
**A.** Its outcome is “inactive”.

**Q.** For Cc1ccc(N)c(S(=O)(=O)O)c1, which outcome is on record?
**A.** The outcome was “inactive”.

**Q.** For C=C1C[C@]23C[C@@]1(O)CC[C@H]2[C@@]12C=C[C@H](O)[C@@](C)(C(=O)O1)[C@H]2[C@@H]3C(=O)O, which outcome is on record?
**A.** The outcome was “inactive”.

**Q.** For COc1ccccc1N=Nc1c(S(=O)(=O)O)cc2cc(S(=O)(=O)O)cc(NC(C)=O)c2c1O, which outcome is on record?
**A.** The outcome was “inactive”.

**Q.** Which outcome does the source give for CCCC(=O)OC(C)(C)Cc1ccccc1 here?
**A.** The outcome was “inactive”.

**Q.** Which outcome does the source give for CC(=O)Nc1ccc(C(=O)CCl)cc1 here?
**A.** Its outcome is “inactive”.

**Q.** With BrCc1cccc(Oc2ccccc2)c1 as the compound, how does the outcome read?
**A.** Its outcome is “inactive”.

**Q.** Which outcome does the source give for COCCOCCOCCO here?
**A.** The outcome was “inactive”.

**Q.** For c1ccc2[nH]cnc2c1, which outcome is on record?
**A.** The outcome was “inactive”.

**Q.** With CCCCCCCC(=O)OCC(O)CO (stereo not given) as the compound, how does the outcome read?
**A.** Its outcome is “inactive”.

**Q.** For Cc1[nH]c(=O)c(C#N)cc1-c1ccncc1, which outcome is on record?
**A.** The outcome was “inactive”.

**Q.** With Nc1ccc(N)c2c1C(=O)c1ccccc1C2=O as the compound, how does the outcome read?
**A.** Its outcome is “inactive”.
